# Key:
# Details in all cases: concentration: 1 μM, replicates: in singlicate; n = 1
# MST2 = system: T1, MST2
# T1 construct: gene STK3
# MST3 = system: T2, MST3
# T2 construct: gene STK24
# MST4 = system: MST4
# MTOR = system: MTOR
# MUSK = system: MUSK
# MYLK2 = system: MYLK2
# MYLK4 = system: MYLK4
# MYLK = system: MYLK
# MYO3A = system: MYO3A
# MYO3B = system: MYO3B
# 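Note: KINOMEscan kinase panel screen.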
Compound,%Inh (MST2),%Inh (MST3),%Inh (MST4),%Inh (MTOR),%Inh (MUSK),%Inh (MYLK2),%Inh (MYLK4),%Inh (MYLK),%Inh (MYO3A),%Inh (MYO3B)
O=C(Nc1ccc2c(c1)OCO2)NC1CCN(c2ccnc(Nc3ccc(F)cc3)n2)C1 (centres unmarked) [GSK1379724],0%,0%,0%,5%,2%,1%,0%,0%,24%,0%
COc1cc2ncnc(Nc3ccc4nc(-c5ccccc5)[nH]c4c3)c2cc1OC.Cl [GW282450],0%,0%,0%,16%,10%,0%,8%,29%,21%,0%
O=c1cc(N2CCOCC2)nc2n(Cc3cccc(Cl)c3Cl)ccn12 [GSK2286295],0%,0%,0%,17%,8%,2%,0%,25%,0%,8%
Cc1cc(-c2ccc3c(c2)CC[C@@H](N[C@@H](C)c2ccccc2)C3)cnc1N.Cl [GW412617],15%,0%,0%,14%,28%,21%,8%,10%,0%,0%
CN(C)CCN(C)C(=O)c1cc(-c2ccncc2)c(-c2ccc(Cl)c(O)c2)o1.Cl.Cl [SB-710397],0%,0%,0%,33%,18%,11%,0%,10%,0%,0%
O=C(O)COc1ncnc2cc(-c3ccc4[nH]ncc4c3)sc12,40%,24%,0%,14%,9%,31%,22%,7%,0%,0%
Cc1cccc(-c2nc(Nc3ccncc3)c3ccccc3n2)n1 [GW855857],0%,3%,0%,50%,17%,7%,7%,12%,0%,17%
COc1cccc(NC(=O)NC2CCN(c3ccnc(Nc4ccc(F)cc4)n3)C2)c1 (centres unmarked) [GSK1379721],17%,0%,0%,19%,0%,1%,6%,0%,25%,6%
Cc1nnc(-c2ccc3occ(-c4ccc(S(C)=O)cc4)c3c2)[nH]1 (centres unmarked),0%,11%,0%,10%,16%,4%,7%,11%,0%,2%
CCn1c(-c2ccccn2)nc2cnccc21 [SB-736398],0%,0%,0%,0%,5%,3%,2%,0%,18%,0%
Cc1ccc(-c2cc(-c3c[nH]nc3-c3ccccn3)ccn2)cc1 [GW684088],3%,25%,0%,22%,0%,39%,13%,18%,46%,5%
CCn1c(-c2cccnc2O)nc2cnccc21 [SB-736715],23%,0%,0%,0%,0%,15%,0%,0%,0%,3%
Cc1csc(-c2nc(Nc3ccncc3)c3ccccc3n2)n1 [GW869640],0%,11%,40%,74%,11%,5%,0%,26%,2%,36%
Fc1cc(Cl)ccc1Nc1ccnc2cc(I)ccc12 [GW551191],9%,0%,0%,8%,0%,0%,0%,11%,13%,0%
O=C1NC(=O)C(N2CCc3ccccc32)=C1c1ccccc1Cl [SB-373598],0%,0%,8%,15%,2%,22%,0%,8%,14%,9%
Cc1cccc(-c2nc(C)cc(Nc3ccncc3)n2)n1 [GSK257997],0%,0%,0%,13%,0%,16%,9%,5%,6%,0%
CN1C(=O)C(Nc2ccc(Cl)c(C(=O)O)c2)=C(c2ccc(Cl)cc2)C1=O [SB-404290],0%,0%,33%,0%,13%,0%,5%,12%,11%,31%
Cc1cccc(-c2nc(-c3ccc(S(C)(=O)=O)cc3)sc2-c2ccnc(NCCc3ccccc3)c2)c1,4%,0%,32%,0%,0%,14%,12%,0%,10%,0%

Compound,%Inh (MST2),%Inh (MST3),%Inh (MST4),%Inh (MTOR),%Inh (MUSK),%Inh (MYLK2),%Inh (MYLK4),%Inh (MYLK),%Inh (MYO3A),%Inh (MYO3B)
Cl.NC(=O)c1cccc(Nc2nccc(Nc3ccc(Oc4cccc(Cl)c4)c(Cl)c3)n2)c1 [GW659008],0%,10%,0%,0%,13%,21%,14%,3%,6%,3%
COc1ccc(CNC(=O)NC2CCN(c3ccnc(Nc4cc(OC)c(OC)c(OC)c4)n3)C2)cc1 (centres unmarked) [GSK1379748],1%,0%,0%,14%,2%,4%,2%,10%,36%,0%
O=C(Nc1n[nH]c2nc(-c3nccs3)c(Br)cc12)C1CC1 [SB-742251],0%,0%,0%,16%,0%,93.4%,23%,7%,0%,0%
C[C@@H]1CCCCN1c1cc(-c2ccc3c(N)n[nH]c3c2)nc(N)n1 [GSK2258759],0%,7%,0%,2%,5%,0%,0%,5%,30%,0%
COc1ccc2nc(-c3cccc(C)n3)nc(Nc3ccncc3)c2c1 [GSK204919],0%,0%,0%,43%,1%,0%,0%,5%,0%,0%
CS(=O)(=O)c1ccc(-c2c(-c3ncn[nH]3)sc(N3CCOCC3)c2C#N)cc1,13%,100%,0%,74%,2%,12%,29%,9%,4%,4%
CC(=O)Nc1nc2cnc(Nc3cc(NC(=O)c4cccc(CCC#N)c4)ccc3C)nc2s1,27%,3%,0%,0%,0%,0%,6%,27%,13%,0%
Cc1ccc(C(=O)Nc2ccc(Nc3ccnc4cc(-c5ccccn5)ccc34)cc2O)cc1.Cl [GW440146],0%,0%,0%,17%,14%,6%,0%,5%,11%,0%
COC(=O)c1c(-c2ccccc2)c2cc(C(=O)O)ccc2c(=O)n1Cc1ccccc1,12%,0%,9%,25%,0%,8%,0%,0%,0%,0%
Cc1cccc(-c2nc(Nc3ccc4[nH]ncc4c3)c3ccccc3n2)n1 [GW857175],0%,10%,27%,0%,0%,7%,32%,32%,0%,0%
Cc1ccc(NC(=O)Nc2cccc(Cl)c2)cc1-c1ccc(C(=O)Nc2ccncc2)cc1 [GSK1398468],0%,0%,0%,9%,5%,9%,13%,8%,100%,0%
Cl.Oc1ccc(-c2nc(-c3ccccc3)[nH]c2-c2ccncc2)cc1 [SB-428218],0%,0%,0%,32%,0%,0%,17%,22%,46%,0%
Cn1cncc1-c1ccc2ncnc(Nc3ccc(OCc4ccccc4)cc3)c2c1 [GW320571],0%,0%,0%,30%,21%,20%,0%,6%,0%,0%
COc1cc2ncn(-c3cc(OCC4CCCO4)c(C(N)=O)s3)c2cc1OC (centres unmarked) [GSK204607],1%,6%,0%,11%,1%,0%,81%,19%,15%,0%
O=S(=O)(c1ccc(-c2ccnc3[nH]ccc23)cc1)N1CCCC1 [GSK846226],4%,14%,0%,12%,0%,3%,62%,22%,10%,0%
COc1cc(Nc2nccc(N3CCC(NC(=O)Nc4cc(C)ccc4C)C3)n2)cc(OC)c1OC (centres unmarked) [GSK1379762],0%,6%,0%,10%,25%,6%,0%,12%,2%,0%
Cc1cccc(-c2nc(Nc3cccc(C(N)=O)c3)c3ccccc3n2)n1 [GW876019],20%,0%,0%,35%,0%,0%,0%,28%,11%,20%

# Source: publication PMC5540273 (PLoS ONE, 2017)
